From PubChem BioAssay (Tox21)
Records with an inconclusive call do not appear. Active and inactive are the calls of the source. Unless noted, calls follow the shape of the dose curve; as a rule, active = well fitted curve in the direction sought with a large enough effect in the repeat runs; inconclusive = weak or mixed curves; inactive = no such curve, though single readings can be large; an effect the other way counts as inactive or inconclusive.

Legend:
[1] = qHTS assay for small molecule agonists of the p53 signaling pathway (AID 651631; calls by dose curve; also: nearly all actives have a fitted effect of over 15% in size; also: potency is read from the fitted curve at half-maximal effect)
In short: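 Readout was fluorescence from the LiveBLAzer FRET substrate, applied for 2 h at room temperature after 16 h compound exposure at 37 °C. Cells were the p53RE-bla HCT-116 line, with beta-lactamase driven by p53 response elements.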

[2] = qHTS assay for small molecules that induce genotoxicity in human embryonic kidney cells expressing luciferase-tagged ATAD5 (AID 651632); also: nearly all actives have a fitted effect of over 15% in size
In short: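 Test compounds were delivered by pin tool onto HEK293T reporter cells (2,000/well) expressing ATAD5 fused to luciferase. After 16 hr at 37C, 5% CO2, Amplite was added for 30 min at room temperature and luminescence was measured.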

[3] = qHTS assay for small molecule agonists of the p53 signaling pathway - cell viability (AID 651633; calls by dose curve; also: nearly all actives have a fitted effect of over 30% in size; also: potency is read from the fitted curve at half-maximal effect)
In short: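 p53RE-bla cells, seeded at 4,000 per well and rested 5 h at 37 C/5% CO2, received compounds in DMSO for 16 h at 37 C. CellTiter-Glo was then added, and luminescence was read after 30 min at room temperature to gauge cytotoxicity.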

[4] = qHTS assay for small molecules that induce genotoxicity in human embryonic kidney cells expressing luciferase-tagged ATAD5 - cell viability (AID 651634; calls by dose curve; also: nearly all actives have a fitted effect of over 25% in size; also: potency is read from the fitted curve at half-maximal effect)
In short: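 Quantitative high-throughput format. HEK293T cells expressing ATAD5 fused to luciferase were plated at 2,000 cells/well and treated 15.5 hr with compound versus DMSO. Viability was determined by fluorescent live-cell protease substrate, 30 min at 37C.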

[5] = qHTS assay for small molecule disruptors of the mitochondrial membrane potential - cell viability (AID 720634; calls by dose curve;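 also: human HepG2 liver cancer cells; series mostly up to about 83 µM; nearly all actives have a fitted effect of over 20% in size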)
In short: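 Same-well counter-screen: following the MMP dye addition, CellTiter-Glo was added to 1 hr compound-treated HepG2 cells and luminescence read after 30 min at room temperature.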

[6] = qHTS assay for small molecule disruptors of the mitochondrial membrane potential (AID 720635); also: potency is read from the fitted curve at half-maximal effect
In short: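 HepG2 cells (2,000/well) attached overnight at 37C, then took compound for 1 hr at 37C, 5% CO2. Mito-MPS dye was added for 30 min; fluorescence was read at 490/535 nm (monomers) and 540/590 nm (aggregates).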

[7] = qHTS assay to test for compound auto fluorescence at 590 nm (red) in HepG2 cells (AID 720674)
In short: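 Compound auto-fluorescence is scored relative to Rose Bengal sodium, measured at 540/590 nm in live HepG2 cultures after 1 hr compound contact (37 C, 5% CO2).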

[8] = qHTS assay to test for compound auto fluorescence at 535 nm (green) in HepG2 cells (AID 720675)
[9] = qHTS assay to test for compound auto fluorescence at 460 nm (blue) in HEK293 cells (AID 720678)
In short: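 Triamterene serves as the blue fluorophore standard. Compound signal at 405/460 nm is read in HEK293 wells (2,000 cells, 10% dialyzed FBS) after overnight treatment at 37C.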

[10] = qHTS assay to test for compound auto fluorescence at 535 nm (green) in HEK293 cells (AID 720680)
[11] = qHTS assay to test for compound auto fluorescence at 535 nm (green) in HEK293 cell free culture (AID 720682)
In short: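 Compounds were pin-transferred into cell-free DMEM with 10% FBS, and green fluorescence was read at excitation 485 nm and emission 535 nm. Intensities were expressed as fluorescein-equivalent values.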

[12] = qHTS assay to test for compound auto fluorescence at 590 nm (red) in HEK293 cell free culture (AID 720683)
In short: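 Tox21 10K library compounds were pinned into cell-free DMEM with 10% FBS and fluorescence was read at excitation 540 nm. Activity is expressed as Rose Bengal sodium equivalency.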

[13] = qHTS assay to test for compound auto fluorescence at 590 nm (red) in HepG2 cell free culture (AID 720684)
In short: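 Ex 540 / Em 590 nm read of compound in cell-free MEM (10% FBS). Rose Bengal sodium reference.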

[14] = qHTS assay to test for compound auto fluorescence at 460 nm (blue) in HepG2 cell free culture (AID 720685)
In short: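 Cell-free plates of MEM plus 10% FBS received 23 nL compound or DMSO vehicle; blue-channel (405/460 nm) intensity scored against triamterene as reference fluorophore.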

[15] = qHTS assay to test for compound auto fluorescence at 535 nm (green) in HepG2 cell free culture (AID 720686)
[16] = qHTS assay to test for compound auto fluorescence at 460 nm (blue) in HepG2 cells (AID 720687)
In short: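 Cells (2,000/well in MEM with 10% FBS) attached overnight at 37 C, then were exposed to compound or DMSO for 1 hr at 37 C, 5% CO2. Fluorescence read at Ex/Em 405/460 nm, expressed as triamterene-equivalent signal.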

[17] = target: Glucocorticoid receptor (Homo sapiens) (UniProt P04150); test: qHTS assay to identify small molecule agonists of the glucocorticoid receptor (GR) signaling pathway (AID 720691; active = well fitted activation curve with a large enough effect in the signal ratio in the repeat runs, not every such curve was filed as active; the % refers to the signal ratio)
Chain of Glucocorticoid receptor (Homo sapiens) (P04150 whole entry, looked up): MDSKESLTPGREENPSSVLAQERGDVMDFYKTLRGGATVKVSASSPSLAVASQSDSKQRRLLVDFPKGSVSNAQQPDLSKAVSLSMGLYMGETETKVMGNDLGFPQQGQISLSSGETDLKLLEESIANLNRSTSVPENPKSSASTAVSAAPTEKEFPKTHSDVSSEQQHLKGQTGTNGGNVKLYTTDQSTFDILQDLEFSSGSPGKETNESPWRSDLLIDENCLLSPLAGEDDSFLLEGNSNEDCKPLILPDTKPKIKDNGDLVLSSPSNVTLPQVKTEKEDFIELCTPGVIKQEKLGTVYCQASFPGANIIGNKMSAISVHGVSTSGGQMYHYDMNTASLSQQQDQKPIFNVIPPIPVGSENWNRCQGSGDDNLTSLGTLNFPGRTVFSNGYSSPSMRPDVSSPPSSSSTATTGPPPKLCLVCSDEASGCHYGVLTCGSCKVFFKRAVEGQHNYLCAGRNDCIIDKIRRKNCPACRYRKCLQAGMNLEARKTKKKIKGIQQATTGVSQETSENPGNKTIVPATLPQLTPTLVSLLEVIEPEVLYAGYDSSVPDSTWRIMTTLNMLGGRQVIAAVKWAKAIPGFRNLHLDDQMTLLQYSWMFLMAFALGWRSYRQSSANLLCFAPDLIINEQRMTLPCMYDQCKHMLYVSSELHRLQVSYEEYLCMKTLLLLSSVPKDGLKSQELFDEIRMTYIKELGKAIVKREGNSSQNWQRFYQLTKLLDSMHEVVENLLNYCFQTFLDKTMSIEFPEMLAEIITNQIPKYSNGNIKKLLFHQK
In short: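 A HeLa cervical cancer line expressing GR and a glucocorticoid response element-driven beta-lactamase gene is treated with compounds for 18 h; LiveBLAzer B/G FRET substrate is then applied and fluorescence read.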

[18] = target: Glucocorticoid receptor (Homo sapiens) (UniProt P04150); test: qHTS assay to identify small molecule antagonists of the glucocorticoid receptor (GR) signaling pathway (AID 720692; active = well fitted inhibition curve with a large enough effect in the signal ratio in the repeat runs, not every such curve was filed as active; the % refers to the signal ratio; also: potency is read from the fitted curve at half-maximal effect)
In short: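 GRE-bla HeLa line, dex-stimulated (5 nM final). Compound exposure 18 h, 37 C. Beta-lactamase FRET read after 2 h RT substrate.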

[19] = qHTS assay to test for compound auto fluorescence at 590 nm (red) in HEK293 cells (AID 720679)
In short: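 We plated HEK293 cells in 10% dialyzed FBS medium, let them adhere for 4-5 hr, then added 23 nL compound. Overnight at 37C and 5% CO2 preceded fluorescence measurement at 540/590nm.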

[20] = qHTS assay to test for compound auto fluorescence at 460 nm (blue) in HEK293 cell free culture (AID 720681)
In short: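 Test compounds were pinned into cell-free culture medium (DMEM with 10% FBS) and fluorescence was read directly at Ex/Em 405/460 nm. Signals were expressed as fluorescence equivalents of triamterene, with DMSO vehicle as control.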
% is scaled to controls: 0 for no effect and ±100 for the full control effect.

NCCNCCO
inactive: Potency [1] | Potency [2] | Potency [3] | Potency [4] | Potency [5] | Potency [6] | outcome [7] | outcome [8] | Potency [9] | outcome [10] | outcome [11] | outcome [12] | outcome [13] | Potency [14] | outcome [15] | Potency [16] | Potency [17] | Potency [18]

Brc1cc2ccccc2c2ccccc12
inactive: Potency [1] | Potency [2] | Potency [3] | Potency [4] | Potency [5] | outcome [7] | outcome [8] | Potency [9] | outcome [19] | outcome [10] | Potency [20] | outcome [11] | outcome [12] | outcome [13] | Potency [14] | outcome [15] | Potency [16] | Potency [17]

COc1cc(N)c(Cl)cc1C(=O)NC1CCN(CCCOc2ccc(F)cc2)CC1OC (configuration not stated)
inactive: Potency [1] | Potency [2] | Potency [3] | Potency [4] | Potency [5] | fluorescence, relative to Rose Bengal [7] 0.956% [at 18.6 µM] | fluorescence, % of fluorescein control [8] -0.0882% [at 18.6 µM] | fluorescence, % of triamterene [9] -0.493% [at 18.6 µM] | fluorescence, % of fluorescent control [19] 0.102% [at 18.6 µM] | fluorescence, % of fluorescein [10] 0.0057% [at 18.6 µM] | fluorescence, % of fluorescent control [20] -0.0155% [at 18.6 µM] | activity change [11] 0.0082% [at 18.6 µM] | fluorescence, % of fluorescent control [12] 0.142% [at 18.6 µM] | fluorescence, % of Rose Bengal [13] -0.186% [at 18.6 µM] | fluorescence, % of fluorescent control [14] -0.0728% [at 18.6 µM] | fluorescence, % of fluorescein control [15] -0.0661% [at 18.6 µM] | fluorescence, % of fluorescent control [16] 0.156% [at 18.6 µM] | Potency [18]

Cc1ccco1
inactive: Potency [1] | Potency [2] | Potency [3] | Potency [4] | Potency [5] | Potency [6] | outcome [7] | outcome [8] | outcome [19] | outcome [10] | Potency [20] | outcome [11] | outcome [12] | outcome [13] | Potency [14] | Potency [16] | Potency [17] | Potency [18]

CCCCCC[C@@H](O)C/C=C\CCCCCCCC(=O)OCC(O)CO (some centres not stated)
inactive: Potency [1] | Potency [2] | Potency [3] | Potency [4] | Potency [5] | outcome [7] | outcome [8] | Potency [9] | outcome [10] | Potency [20] | outcome [11] | outcome [12] | outcome [13] | Potency [14] | outcome [15] | Potency [16] | Potency [17]

CC(C)=CC(=O)C=C(C)C
inactive: Potency [1] | Potency [2] | Potency [3] | Potency [4] | Potency [5] | outcome [7] | outcome [8] | Potency [9] | outcome [19] | outcome [10] | outcome [11] | outcome [12] | outcome [13] | Potency [14] | outcome [15] | Potency [16]

O=C(/C=C/c1ccc(O)c(O)c1)O[C@@H]1C[C@@](OC(=O)/C=C/c2ccc(O)c(O)c2)(C(=O)O)C[C@@H](O)[C@@H]1O
inactive: Potency [1] | Potency [2] | Potency [3] | Potency [4] | Potency [5] | outcome [7] | outcome [8] | Potency [9] | outcome [19] | outcome [10] | Potency [20] | outcome [11] | outcome [12] | outcome [13] | Potency [14] | outcome [15] | Potency [16] | Potency [17] | Potency [18]

CCOC(=O)c1ccccc1C(=C1C=C(Br)C(=O)C(Br)=C1)c1cc(Br)c(O)c(Br)c1
active: Potency [1] 7.24 µM | Potency [3] 7.24 µM | Potency [4] 40.7 µM | Potency [6] 20.4 µM | Potency [18] 4.61 µM
inactive: Potency [2] | Potency [5] | outcome [7] | outcome [8] | outcome [19] | outcome [10] | Potency [20] | outcome [11] | outcome [12] | outcome [13] | Potency [14] | Potency [16]

CCn1cc(C(=O)O)c(=O)c2cc(F)c(N3CCNCC3)cc21
inactive: Potency [1] | Potency [2] | Potency [3] | Potency [4] | Potency [5] | outcome [7] | outcome [8] | Potency [9] | outcome [19] | outcome [10] | Potency [20] | outcome [11] | outcome [12] | Potency [14] | outcome [15] | Potency [16] | Potency [18]

Cc1cscn1
inactive: Potency [1] | Potency [2] | Potency [3] | Potency [4] | Potency [5] | outcome [7] | outcome [8] | Potency [9] | outcome [19] | Potency [20] | outcome [11] | outcome [12] | outcome [13] | Potency [14] | outcome [15] | Potency [16]

C=C(C)CCCC(C)CCO (configuration not stated)
inactive: Potency [1] | Potency [2] | Potency [3] | Potency [4] | Potency [5] | outcome [7] | outcome [8] | Potency [9] | outcome [19] | Potency [20] | outcome [11] | outcome [12] | outcome [13] | Potency [14] | outcome [15] | Potency [16]

CC(C)=CCC/C(C)=C/CC/C(C)=C/CCC(=O)OC/C=C(\C)CCC=C(C)C
inactive: Potency [1] | Potency [2] | Potency [3] | Potency [4] | Potency [5] | outcome [7] | outcome [8] | Potency [9] | outcome [19] | outcome [10] | Potency [20] | outcome [11] | outcome [12] | outcome [13] | Potency [14] | outcome [15] | Potency [16] | Potency [17]

CCC=CC#N
inactive: Potency [1] | Potency [2] | Potency [3] | Potency [4] | Potency [5] | outcome [7] | outcome [8] | Potency [9] | outcome [19] | outcome [10] | outcome [11] | outcome [12] | outcome [13] | Potency [14] | outcome [15] | Potency [16] | Potency [17] | Potency [18]

Nc1ncnc2c1ncn2[C@H]1CC[C@@H](CO)O1
inactive: Potency [1] | Potency [2] | Potency [3] | Potency [4] | Potency [5] | Potency [6] | outcome [7] | outcome [8] | outcome [19] | outcome [10] | Potency [20] | outcome [11] | outcome [12] | outcome [13] | Potency [14] | outcome [15] | Potency [16]

Cc1cc2c(OCC(CNC(C)(C)C)OC(=O)c3ccccc3)cccc2[nH]1 (configuration not stated)
inactive: Potency [1] | Potency [2] | Potency [3] | Potency [4] | Potency [5] | outcome [7] | outcome [8] | Potency [9] | outcome [19] | outcome [10] | Potency [20] | outcome [11] | outcome [12] | outcome [13] | Potency [14] | outcome [15] | Potency [16] | Potency [17] | Potency [18]
